# Nrf2 block – Nrf2 pathway inhibition | A549 ARE-Fluc reporter, luciferase luminescence, 18-24 h | Potency, µM (top dose mostly 46 µM), inactives show top-dose activity change, negative = inhibition, usual class: inhibitors | 360,000 compounds, 2.1% hits | AID 504444; also: potency is read from the fitted curve at half-maximal effect; % is scaled to controls: 0 for no effect and ±100 for the full control effect; nearly all actives have a fitted effect of over 60% in size
#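 Nrf2 function is reported as luminescence of an ARE-controlled luciferase in A549 cells. Compounds were tested at several concentrations, and a CellTiter-Fluor read on the same wells flagged cytotoxicity.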
# Nrf2 ARE act – Nrf2 pathway activation; AREc32 ARE-luciferase reporter (MCF7-derived line), luminescence, 24 h; Potency, µM (titrated, usually from 46.1 µM), for the others: at the top dose activation, usual class: activators; 410,000 compounds, 0.31% hits; AID 624171; also: potency is read from the fitted curve at half-maximal effect; % of control where 0% means no effect; nearly all actives have a fitted effect of over 65% in size
#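 Luminescent ARE reporter assay in AREc32_Fluc cells: overnight plating at 37 deg C, 24 hr compound incubation, Steady-Glo added, 30 min RT before reading.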
# A549 tox – kills or reduces viability of A549 cells in Nrf2 counter-screen; Potency, µM (highest dose often 46 µM), for inactives: at the highest dose activity change, negative = cytotoxicity, usual class: inhibitors; A549 ARE-Fluc cells, CellTiter-Fluor viability, 18-24 h; 390,000 compounds, 0.16% hits; also: potency is read from the fitted curve at half-maximal effect; % is scaled to controls: 0 for no effect and ±100 for the full control effect
#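 A549 ARE_Fluc cells in 5% FBS OPTI-MEM were exposed to compounds in concentration-response for 18-24 h at 37 deg C. Viability was read by CellTiter-Fluor fluorescence (Ex 405/Em 525) after 30 min, before the luciferase read.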
# TCR act – activates T cell receptor signaling; Potency, µM (doses to about 9.22 µM), for the others: top-dose activation of IL-2 secretion, hits mostly activators; AID 504894; primary human leukocytes, anti-CD3, IL-2 HTRF, 48 h; 330,000 tested, under 10 active; also: % of control where 0% means no effect
#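 IL-2 release read by HTRF sandwich (Eu cryptate donor, d2 acceptor, 665 nm emission) after 48 hr exposure of primary human leukocytes to compound together with anti-CD3 beads in the absence of co-stimulatory signals.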
# A-T KAP1 phos – potential ataxia-telangiectasia treatment; F2112 A-T fibroblasts, KAP-1 phosphorylation AlphaLISA; neocarzinostatin DNA damage 30 min before lysis; Potency, µM (highest dose often 57.5 µM), inactives show at the top dose activation, usual class: activators; 320,000 compounds, 0.19% hits; AID 485349; also: potency is read from the fitted curve at half-maximal effect; % of control where 0% means no effect; nearly all actives have a fitted effect of over 45% in size
#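 ATM-like activity read as KAP-1 phosphorylation via AlphaLISA donor/acceptor antibody pairs after lysis and 6 hr at 25C. Cells were ATM-null patient fibroblasts (F2112, hTERT), dosed 60 min, then exposed to the DSB inducer NCS for 30 min.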
# CCT chaperon mod – modulators of cytosolic chaperonin (CCT/TRiC) activity | 360,000 compounds, 0.3% hits | AID 651819 | purified chaperonin ATPase assay, HTRF ADP detection, 30 min | activity change, % (test concentration not listed), hits read low; in the data active = activity change below about -30%; also: % is scaled to controls: 0 for no effect and ±100 for the full control effect
#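 Enzyme 40 or 20 nM (batch-dependent) in Tris pH 7.4/KCl/MgCl2/DTT; cpd 76 uM single point; ATP 10 uM; 30 min 37 °C; Transcreener ADP HTRF detection, 30 min RT; ratio 665/615.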
# The depositor's hits bear a star; u = inconclusive; x = no result shown; [ ] = another dose, or the depositor's remark. Rows were chosen to be rich in hits. Some 2.6% of all compounds tested hit in one or more screens of this group. Unless noted, calls follow the shape of the dose curve; as a rule, active = well fitted curve in the direction sought with a large enough effect; inconclusive = small, poorly fitted or top-dose-only effect, or another doubt; inactive = no such curve, though single readings can be large; an effect the other way counts as inactive or inconclusive.
SMILES,Nrf2 block,Nrf2 ARE act,A549 tox,TCR act,A-T KAP1 phos,CCT chaperon mod
CCc1ccc(CN2C(=O)c3ccccc3C2C(=O)NCCc2ccc(OC)c(OC)c2)cc1 (stereo not given),x,0.7%,-1.5%,x,x,x
Cc1ccc(C(=O)NCC(=O)OCc2cc(=O)n3nc(C4CC4)sc3n2)cc1,5.9%,-0.6%,-7.0%,x,x,x
CCCCOc1ncnc2c1[nH]c1ccc(OCC)cc12,-2.3%,-0.1%,-8.2%,-0.1%,3.8%,0.4
Cc1cc(C)cc(NS(=O)(=O)c2ccc3[nH]cc(C(=O)NCc4ccco4)c(=O)c3c2)c1,16.4µM*,-0.2%,-11.3%,0.3%,-3.0%,1.4
CCCCOc1ccc(CSc2nc(C)[nH]c2[N+](=O)[O-])cc1[N+](=O)[O-],14.6µM*,4.6%,u,0.9%,5.7%,0.6
Cc1cc2c(s1)c1cnn(Cc3ccc(C(=O)O)cc3)c(=O)c1n2C,3.5%,x,0.7%,x,x,x
CSc1ccc(NC(=O)N2CCC(C(=O)c3ccc(F)cc3)CC2)cc1,16.4µM*,2.2%,-8.2%,1.9%,-6.0%,1.8
Cc1ccc2cc(CN(c3ccccc3C)S(=O)(=O)c3ccccc3)c(=O)[nH]c2c1,0.7%,-0.8%,-16.9%,3.4%,-1.5%,-0.4
CCc1nnc(NC(=O)C(NC(=O)c2ccccc2Cl)C(C)C)s1 (stereo not given),0.6%,0.3%,0.8%,-1.4%,-2.8%,-2.2
COc1ccc(C(=O)NC(C(=O)N2CCN(C/C=C/c3ccccc3)CC2)C(C)C)cc1 (stereo not given),x,-1.1%,x,x,x,1.4
O=C(NCc1c(F)cccc1F)c1cc(COc2c(F)cccc2F)on1,u,10.0%,17.9%,0.6%,7.4%[11.5 µM],1.6
COc1ccc(OCc2n(CC(=O)OC3CC(C)CCC3C(C)C)c3ccccc3[n+]2C)cc1 (stereo not given),u,-2.7%,u,5.4%,13.6%,-0.6
COc1ccc(C2CC(=O)N(Cc3cccc(C)c3)c3c2c(C)nn3-c2nc(C)cc(C)n2)c(OC)c1 (stereo not given),3.3%,-0.1%,0.2%,x,x,x
COc1ccccc1NC(=O)N(Cc1ccco1)Cc1cc2cc(C)cc(C)c2[nH]c1=O,23.1µM*,0.4%,u,-3.1%,-3.6%,0.3
CCOc1cc(C2c3c(oc4ccccc4c3=O)C(=O)N2c2nccs2)ccc1O (stereo not given),-21.0%,1.3%,-5.9%,-1.8%,9.2%,2.1
CCc1ccc(CNc2ncnc3c2nc2n3CCCC2)cc1,u,0.0%,1.7%,x,x,x
CC(C)C(NS(=O)(=O)c1cccc2cccnc12)C(=O)Nc1ccc(OC(F)(F)F)cc1 (stereo not given),-3.6%,5.6%,3.4%,x,x,x
Cc1ccccc1CN1CCN(CC(=O)NCCCN2CCN(c3ccc(F)cc3)CC2)C1=O,11.6µM*,14.2%,-0.3%,0.6%,-2.7%,0.1
CN1CCN(S(=O)(=O)c2csc(C(N)=O)c2)CC1,-6.0%,0.2%,2.5%,8.7%,-4.4%,1.1
O=S(=O)(c1ccc(F)cc1)N1CCN(c2nc(-c3ccccc3)nc3ccccc23)CC1,18.9%,x,0.0%,x,x,x
Cc1ccc(NC(=O)c2sc3nc4c(c(-c5ccco5)c3c2N)CCC4)cc1,18.4µM*,-0.4%,-12.2%,2.0%,x,-0.2
CCN(C(=O)C1CCCN(c2ncnc3c2nc2n3CCCCC2)C1)c1cccc(C)c1 (stereo not given),-33.1%,0.5%,-2.6%,x,x,x
Oc1cccc2ccc(Nc3ccccn3)nc12,u,-1.5%,4.11µM*,2.4%,19.0%,-2.7
COc1ccc(CNC(=O)c2cnn(-c3ccc(OC)cc3)c2C2CCN(C(=O)OC(C)(C)C)CC2)cc1,u,-0.4%,-10.4%,x,x,x
N#Cc1ccc(-c2cn(-c3ccccc3)c3[n+]2CCCS3)cc1,3.7%,0.4%,0.6%,-2.4%,-3.7%,1.0
SMILES,Nrf2 block,Nrf2 ARE act,A549 tox,TCR act,A-T KAP1 phos,CCT chaperon mod
Cc1cc(C)c2c(c1)/C(=N/Nc1ccc(S(N)(=O)=O)cc1[N+](=O)[O-])CCC2,7.5%,0.3%,13.9%,4.1%,-4.3%,2.1
Cn1cc(-c2cc3n(n2)CCC(=O)N3CC(=O)NCc2ccc(Cl)cc2)c2ccccc21,x,-0.6%,11.8%,x,x,x
COC(=O)c1cccc(Nc2c3c(nc4ccccc24)CCC3)c1,23.1µM*,0.2%,-27.3%,-2.5%,-2.4%,0.6
Cc1cccc(OCc2nnc(SCC(=O)N3CCN(c4ccccc4)CC3)o2)c1C,u,-0.7%,-7.0%,u,-4.8%,-0.5
CNc1nc(N/N=C/c2cc3c(cc2[N+](=O)[O-])OCO3)nc(Nc2ccccc2)n1,18.4µM*,0.5%,u,-4.9%,-9.1%,0.1
CCOC(=O)c1ccccc1NC(=O)c1cncc(Br)c1,1.6%,-0.2%,0.1%,-2.3%,x,-37.3*
Cc1nc2cc(NC(=O)c3ccc([N+](=O)[O-])s3)ccc2s1,6.51µM*,6.4%,-12.3%,2.1%,2.1%,0.0
CC(=O)Oc1c(C)cc(Cl)cc1C(=O)Nc1ccc([N+](=O)[O-])cc1Cl,1.64µM*,-1.1%,2.59µM*,-6.0%[46.1 µM],-1.3%,0.2
Cc1ccc(CNc2nc3c([nH]2)c(=O)n(C)c(=O)n3C)cc1,9.2µM*,0.3%,-24.0%,-10.7%,8.9%,1.1
COc1ccccc1C(=O)COC(=O)Cn1[nH]c(=O)c2ccccc2c1=O,-5.7%,-0.9%,0.8%,-11.7%,-0.5%,-30.8*
CCOC(=O)c1ccccc1NC(=O)CSc1nc(=O)[nH]c2c1CCC2,x,-0.3%,-3.7%,x,x,x
O=C1N/C(=C\c2nc3ccccc3s2)c2ccccc21,x,x,x,x,2.5%,x
COC(=O)CCN(C(=O)c1c(C)oc2ncnc(N3CCOCC3)c12)c1ccccc1,u,0.2%,0.6%,x,x,x
Cc1ccc2c(CC(=O)Nc3ccc(S(=O)(=O)N4CCC(C)CC4)cc3)coc2c1,u,0.1%,-22.5%,x,x,x
O=C(c1ccc2n[nH]nc2c1)N1CCN(c2ccc(C(F)(F)F)cn2)CC1,14.6µM*,0.0%,-12.2%,-1.1%,10.7%,0.1
COc1ccc(C2C(C(C)=O)=C(O)C(=O)N2c2ccc(F)cc2)cc1 (stereo not given),2.4%,-0.7%,5.2%,-10.0%,-0.4%,0.7
O=[N+]([O-])c1ccc(-c2ccc(S(=O)(=O)NCCN3CCCC3)cc2)cc1,16.4µM*,4.9%,-5.3%,-7.7%,-2.2%,-3.2
COc1ccc(N(C)C(=O)Nc2ccc3nsnc3c2)cc1,15.7%,7.1%,0.0%,-2.7%,1.3%,2.3
FC(F)(F)c1cccc(N2CCN(C(=S)NC3CCCCC3)CC2)c1,16.4µM*,-0.1%[9.22 µM],-16.2%,13.2%[46.1 µM],7.0%,1.2
Cc1cccc(NC(=O)CSc2nc3ccccc3c(=O)n2C)c1,11.6µM*,0.4%,-5.0%,-2.1%,11.0%,-1.4

# Compound activity: PubChem BioAssay, National Center for Advancing Translational Sciences (NCATS)
